# Test results: the supplement of paper PMC11150407
# Where a name gives a salt, the structure may show the parent alone. Out of some 2,100 compounds screened, about 180 (8.6%) showed an effect of 50% or more. The sample holds strong results, similar compounds and a random draw of the others, so the mix is not that of the screen.
# System: MOLM1 and UCSD/AML1 (averaged)
# Test: cell viability relative to DMSO control (POC); higher = less growth inhibition
# Settings: 1 µM; 72 h
# Procedure: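 Primary viability screen in the 3q26 EVI1-high AML cell lines MOLM1 and UCSD/AML1 (1.5e3 cells/well, 384-well), compounds at 1 uM for 72 h. ATP CellTiter-Glo read-out given as percent of viable cells over DMSO control (POC), averaged over duplicates. DMSO was the negative control and 5 uM etoposide the positive control. This mapping covers the MicroSource Spectrum and Selleck anticancer libraries (drug names).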
row,SMILES,cell viability
1,C=C1C(=O)[C@]23[C@H](CC[C@@H]1[C@@H]2O)[C@]12CO[C@@]3(O)[C@H](O)[C@H]1C(C)(C)CC[C@@H]2O,94.3%
2,CC1(C)CC2C1CCC1(C)OC2(C)CCC1O (stereo unspecified),91.4%
3,CC(C)=CCC/C(C)=C/COc1ccc2ccc(=O)oc2c1,92.6%
4,CC(C)(C)NCC(O)c1ccc(O)c(CO)c1 (racemic),93.2%
5,O=C(O)c1cc2cc(Cl)ccc2[nH]1,98.1%
6,O=C1c2c(O)ccc(O)c2C(=O)c2c(NCCNCCO)ccc(NCCNCCO)c21 [Mitoxantrone Hydrochloride],2.15%
7,O=C1c2c(O)cccc2Cc2cccc(O)c21,102%
8,O=C1c2c(O)ccc(O)c2C(=O)c2c(NCCNCCO)ccc(NCCNCCO)c21,8.27%
9,O=C1c2cccc(O)c2C(=O)c2c(O)cccc21,104%
10,NCCOB(c1ccccc1)c1ccccc1,117%
11,CC(C)CCC[C@@H](C)[C@H]1CC[C@H]2[C@@H]3CC(=O)[C@H]4C[C@@H](O)CC[C@]4(C)[C@H]3CC[C@]12C [5alpha-CHOLESTAN-3beta-OL-6-ONE],107%
12,Cc1ccc(C(=O)N(CCCN)[C@@H](c2nc3cc(Cl)ccc3c(=O)n2Cc2ccccc2)C(C)C)cc1,15.3%
13,Cc1ccc(C(=O)N(CCCN)[C@@H](c2oc3cc(Cl)ccc3c(=O)c2Cc2ccccc2)C(C)C)cc1,13.4%
14,CC(=O)O[C@@H]1C[C@H]2C(C)(C)C(=O)CC[C@]2(C)[C@H]2CC[C@@]3(C)[C@H](c4ccoc4)OC(=O)[C@H]4O[C@]43[C@@]21C,100%
15,CNC(=O)c1ccc(N2C(=S)N(c3ccc(C#N)c(C(F)(F)F)c3)C(=O)C2(C)C)cc1F [MDV3100 (Enzalutamide)],102%
16,CC(C)CC(NC(=O)[C@H](C)N)C(=O)O (mixture of isomers),105%
17,COc1cc(C)c(C(=O)Oc2cc(C)c(C(=O)O)c(O)c2C)c(OC)c1C,109%
18,CNS(=O)(=O)c1ccc(NC(=O)c2ccccc2C(=O)O)cc1,110%
19,Nc1nc(=O)c2[nH]c(=O)cnc2[nH]1,112%
20,C[C@]12CCC(=O)C=C1C=C[C@@H]1[C@@H]2CC[C@@]2(C)[C@H]1CC[C@@]21CCC(=O)O1,83.2%
21,CN1CCC(CNc2ccc3ncc(-c4cccc(OC(F)(F)F)c4)n3n2)CC1 [SGI-1776 free base],80%
22,O=c1c(O)cc([C@H]2Oc3cc(O)cc(O)c3C[C@H]2O)cc2c([C@H]3Oc4cc(O)cc(O)c4C[C@H]3O)cc(O)c(O)c12,104%

row,SMILES,cell viability
1,CN1CCN(CCOc2cc(OC3CCOCC3)c3c(Nc4c(Cl)ccc5c4OCO5)ncnc3c2)CC1 [Saracatinib (AZD0530)],47.7%
2,C=CC(=O)N1CCC[C@@H](n2nc(-c3ccc(Oc4ccccc4)cc3)c3c(N)ncnc32)C1,60.3%
3,Cc1ccc2c(c1)CC[C@H]1CC(=O)CC[C@]21C,104%
4,CC(=O)N1CCCC1C(=O)O (stereo unspecified),108%
5,O=C[C@H](O)[C@@H](O)[C@H](O)CO,121%
6,CN(N=O)C(=O)N[C@@H](C=O)[C@@H](O)[C@H](O)[C@H](O)CO [Streptozotocin (Zanosar)],37.4%
7,CC(=O)N[C@@H](C=O)[C@@H](O)[C@H](O)[C@H](O)CO,107%
8,CC(=O)O[C@H]1CC[C@]2(C)[C@H]3CC=C4[C@@H]5CC(C)(C)CC[C@]5(C(=O)O)CC[C@@]4(C)[C@]3(C)CC[C@H]2C1(C)C,102%
9,COC(=O)[C@@]1(C)CCC[C@]2(C)c3ccc(O)c(C(C)C)c3CCC12 (stereo partly specified),109%
10,COC(=O)c1cc(O)c(=O)c2c(O)c(O)ccc2c1,109%
11,Cc1cnc(-c2cnc(NCCNc3ccc(C#N)cn3)nc2-c2ccc(Cl)cc2Cl)[nH]1,133%
12,Cc1cc(=O)oc2c(O)c(O)ccc12,93.6%
13,C=C1CCC(C2CC(=O)OC2=O)C(=O)CCC2C1CC2(C)C (stereo unspecified),104%
14,FC(F)c1nc2ccccc2n1-c1nc(N2CCOCC2)nc(N2CCOCC2)n1,26.8%
15,CCOC(=O)c1c(C)cc(O)c(C=O)c1O,98.9%
16,CC(=O)/C(=C\c1ccccc1)CC(=O)O,118%
17,COC(=O)C[C@H]1C(C)(C)C(=O)[C@@H]2CC3=C(CC[C@]4(C)C3=CC(=O)O[C@H]4c3ccoc3)[C@@]1(C)C2=O,93.4%
18,CN1CCN(c2cccc(Nc3nc4c(-c5ccc(S(C)(=O)=O)cc5)cccn4n3)c2)CC1,33.3%
19,CC1=CC2C(CC1=O)C(C)=CCC2C(C)C (stereo unspecified),92.7%
20,COc1ccc(-c2cc(=O)c3c(OC)c(OC)c(OC)c(OC)c3o2)cc1,89.9%
21,CC(=O)/N=c1/sc(S(N)(=O)=O)nn1C,112%
22,CSCC[C@H](NC=O)C(=O)N[C@@H](Cc1ccccc1)C(=O)O,105%

row,SMILES,cell viability
1,CC(=O)O[C@@H]1CC[C@@]2(C)C(C[C@@H](OC(C)=O)[C@@]3(C)C4=CC(=O)O[C@@H](c5ccoc5)[C@]4(C)CCC23)C1(C)C (stereo partly drawn) [3alpha-ACETOXYDIHYDRODEOXYGEDUNIN],82%
2,O=c1cc(N2CCOCC2)oc2c(-c3ccccc3)cccc12,73.8%
3,Oc1cccc(-c2nc(N3CCOCC3)c3oc4ncccc4c3n2)c1,25.7%
4,Nc1ccc(C(=O)Nc2cccc(-c3nc(N4CCOCC4)c4oc5ncccc5c4n3)c2)cn1,52.7%
5,OC[C@H]1O[C@@H](OCCc2ccc(O)cc2)[C@H](O)[C@@H](O)[C@@H]1O,107%
6,CC(=O)O[C@H]1CC[C@]2(C)C3=C(CC[C@H]2C1(C)C)[C@]1(C)CC[C@H]([C@H](C)CCC=C(C)C)[C@@]1(C)CC3,94.1%
7,CCn1c(-c2nonc2N)nc2c(C#CC(C)(C)O)ncc(OC[C@H]3CCCNC3)c21,54%
8,CCCCC[C@H](CC(=O)O)C(=O)O,111%
9,CCCCCCCCCCCCCCCCCCCCCCO,101%
10,C[N+](C)(C)CCCCCC[N+](C)(C)C,114%
11,CCCCCCCCCCCCCCCC[N+](C)(C)C,43.7%
12,COc1cc(OC)c(-c2c(OC)cc(OC)cc2OC)c(OC)c1,104%
13,CC1CCC2(OC1)OC1CC3C4CCC5C[C@@H](O)CCC5(C)C4=CCC3(C)C1[C@@H]2C (stereo partly drawn) [3beta-HYDROXYISOALLOSPIROST-9(11)-ENE],91.8%
14,CC(=O)Nc1cccc(-n2c(=O)n(C3CC3)c(=O)c3c(Nc4ccc(I)cc4F)n(C)c(=O)c(C)c32)c1,27.3%
15,CC(=O)Oc1cc(C)c2c(c1C(OC(C)=O)OC(C)=O)Oc1c(c(C)c(OC(C)=O)c3c1C(OC(C)=O)OC3=O)OC2=O (stereo unspecified),97.6%
16,CC(=O)O[C@H]1C[C@@H](OC(C)=O)C(C)(C)C2CC(=O)[C@]3(C)C(CC[C@@]4(C)[C@H](c5ccoc5)OC(=O)[C@H]5O[C@]543)[C@]21C (stereo partly specified),97.1%
17,CC(=O)Oc1cc(OC(C)=O)c2c(c1)O[C@H](c1ccc(OC(C)=O)c(OC(C)=O)c1)[C@@H](OC(C)=O)C2,96.7%
18,COc1ccc(-c2cc(=O)c3c(O)cc(O)cc3o2)cc1O,83%
19,C=CC(=O)Nc1cccc(Oc2nc(Nc3ccc(N4CCN(C)CC4)cc3OC)ncc2Cl)c1,86.3%
20,COc1cc(N2CCC(N3CCN(C)CC3)CC2)ccc1Nc1ncc(Cl)c(Nc2ccccc2S(=O)(=O)C(C)C)n1,30.7%
21,COc1ccc(-c2oc3c(CC=C(C)C)c(O[C@@H]4O[C@H](CO)[C@@H](O)[C@H](O)[C@H]4O)cc(O)c3c(=O)c2O[C@@H]2O[C@@H](C)[C@H](O)[C@@H](O)[C@H]2O)cc1,83%
22,CC(=O)O[C@H]1CC[C@@]2(C)[C@@H](CC[C@@H]3[C@@H]2CC(=O)[C@]2(C)[C@@H]4[C@H](C[C@@H]32)O[C@]2(CC[C@@H](C)CO2)[C@H]4C)C1,88.1%

row,SMILES,cell viability
1,COc1cc(OC2CCN(C)CC2)ccc1Nc1ncc2c(n1)n(C1CCCC1)c(=O)n2C,70.8%
2,CC[C@@H]1C(=O)N(C)c2cnc(Nc3ccc(C(=O)NC4CCN(C)CC4)cc3OC)nc2N1C1CCCC1,13.2%
3,CC[C@@H]1C(=O)N(C)c2cnc(Nc3ccc(C(=O)N[C@H]4CC[C@H](N5CCN(CC6CC6)CC5)CC4)cc3OC)nc2N1C(C)C [BI6727 (Volasertib)],14.5%
4,CCOC(=O)CCCCCCCCCCCCC1C=CCC1 (stereo unspecified),103%
5,CN1CCN(C(c2ccccc2)c2ccccc2)CC1,102%
6,COC(=O)C1=CO[C@@H](O[C@@H]2O[C@H](CO)[C@@H](O)[C@H](O)[C@H]2O)[C@@H]2[C@@H](C)[C@@H](O)C[C@H]12,94.9%
7,CC1(C)CCC[C@]2(C)[C@@H]3[C@H]1[C@@H](O)[C@@]2(C)C[C@H]3O,92%
8,CC(C)C[C@H](N)C(=O)N[C@@H](C)C(=O)O,98.2%
9,CC(=O)OC(C)(C)[C@@H]1Cc2cc3ccc(=O)oc3cc2O1,100%
10,"CCNC(=O)c1noc(-c2cc(C(C)C)c(O)cc2O)c1-c1ccc(CN2CCOCC2)cc1 [Luminespib (AUY-922, NVP-AUY922)]",2.13%
11,O=C(O)[C@H](O)[C@@](O)(Cc1ccc(O)cc1)C(=O)O,92.1%
12,C/C=C(\C)C(=O)O[C@@H]1c2c(ccc3ccc(=O)oc23)OC(C)(C)[C@@H]1OC(C)=O,101%
13,N[C@@H](Cc1c[nH]c2ccccc12)C(=O)O,89.5%
14,OCc1c[nH]c2ccccc12,87.2%
15,c1ccc2c(CCNc3ccc(Nc4ccncc4)cc3)c[nH]c2c1,43.4%
16,Cc1cc(O)c(C=O)c(O)c1C(=O)O,121%
17,CC(=O)Oc1ccc2c(c1C(C)C)CCC1C(C)(C)CCC[C@]21C (stereo partly specified),91.9%
18,CC1(C)CC23C(=O)CCC(O)C2(C)CCC13 (stereo unspecified),96.7%
19,CN1CCC(c2c(O)cc(O)c3c(=O)cc(-c4ccccc4Cl)oc23)C(O)C1 (stereo unspecified) [Flavopiridol (Alvocidib) HCl],1.36%
20,CC(C)CCC[C@@H](C)[C@H]1CC[C@H]2[C@@H]3C(=O)C=C4C[C@@H](O)CC[C@]4(C)[C@H]3CC[C@]12C,95.7%
